In the library only some 32% were active in any assay of this set; here they are far more common.
CYP2C9 inhib: human CYP2C9 inhibition. 96,000 compounds, 20% hits. inhibition, % at 5 µM. CYP2C9 Supersomes, luciferin-H conversion, luminescence;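 active = blocking of liver enzyme CYP2C9 beyond about 50% at 5 µM, limit read from the data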
CYP2C19 inh: human CYP2C19 inhibition. P33261. CYP2C19 Supersomes, luciferin-H EGE luminescence, 30 min. inhibition, % at 5 µM. 96,000 compounds, 21% hits. AID 778;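 active = CYP2C19 inhibition above a set limit at 5 µM in the primary screen, cut at about 50% in these data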;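 note: plate controls were negative control wells for no effect and 2.5 mM tranylcypromine positive control for full effect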
Target sequence (P33261 whole entry, looked up): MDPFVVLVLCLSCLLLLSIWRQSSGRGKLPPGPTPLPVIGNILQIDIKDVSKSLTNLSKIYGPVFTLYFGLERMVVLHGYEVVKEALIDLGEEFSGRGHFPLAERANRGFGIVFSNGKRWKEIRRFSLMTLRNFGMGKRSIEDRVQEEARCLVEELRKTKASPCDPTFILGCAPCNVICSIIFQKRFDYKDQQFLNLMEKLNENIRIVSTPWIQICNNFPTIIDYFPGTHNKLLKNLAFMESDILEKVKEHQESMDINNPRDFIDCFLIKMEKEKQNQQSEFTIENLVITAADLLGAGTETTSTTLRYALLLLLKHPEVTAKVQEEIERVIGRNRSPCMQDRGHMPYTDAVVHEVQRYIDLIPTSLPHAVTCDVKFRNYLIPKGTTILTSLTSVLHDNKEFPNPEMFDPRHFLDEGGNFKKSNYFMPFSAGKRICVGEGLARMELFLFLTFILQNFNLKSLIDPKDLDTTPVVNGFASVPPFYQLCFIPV
CYP2C9 act: increases human cytochrome P450 2C9 activity; activation factor at 5 µM; P11712; recombinant CYP2C9, luciferin-H conversion, luminescence; stronger effect = higher value; factor 1 = untreated enzyme, 0 = blocked; 96,000 compounds, 1.4% hits;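 active = activation factor of 2 or more for CYP2C9 at a 5 µM dose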;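 note: 0 = sulfaphenazole-blocked wells and 1 = vehicle-only wells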
PostGolgi yeast: growth inhibition of a yeast mutant, post-Golgi transport screen; 98,000 compounds, 0.9% hits; AID 739; inhibition, % at 10 µM; post-Golgi transport phenotypic cell assay;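 note: yeast cells grown in 1536-well plates; yeast grown about 18 h at 30C before absorbance read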
CYP2C19 activ: activators of human cytochrome P450 2C19; recombinant CYP2C19, luciferin-H EGE luminescence; stronger effect = higher value; 0 = fully inhibited enzyme, 1 = untreated enzyme; P33261; AID 1025; activation factor at 5 µM; 96,000 tested, under 10 active;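 active = activation factor of at least 2 at 5 µM in the primary screen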;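 note: 0 = wells with 2.5 mM tranylcypromine and 1 = vehicle-only wells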
PostGolgi ctrl: growth of the yeast control strain, post-Golgi counter-screen; efflux-deficient yeast background strain, growth absorbance A615, 16 h; inhibition, % at 10 µM; AID 738; 98,000 compounds, 5% hits
* hit, by the source's call; . = not tested or not shown. Cut-off read from the data, not from the text of the source, unless noted: active = inhibition above about 30%; inactive = the rest.

SMILES	CYP2C9 inhib	CYP2C19 inh	CYP2C9 act	PostGolgi yeast	CYP2C19 activ	PostGolgi ctrl
N#Cc1nc(Cc2cccc3ccccc23)oc1NCC1CCCO1 (stereo unspecified)	72*	84*	0.3	1	0.2	22
Cc1ccc2cccnc2c1NC(=S)NC(=O)c1ccccc1	14	39	0.9	3	0.6	12
Nc1c(S(=O)(=O)c2cccs2)c2nc3ccccc3nc2n1/N=C/c1cccc(O)c1	80*	42	0.2	6	0.6	10
CCOc1ccc(Nc2nc(Cc3nnc(SCC(=O)c4ccc(C)c(C)c4)o3)cs2)cc1	4	-3	1	-6	1	7
COc1ccc(C(c2nnnn2Cc2ccc(F)cc2)N2CCN(c3ccc(OC)cc3)CC2)cc1 (stereo unspecified)	50	38	0.5	3	0.6	29
O=C(NCc1ccc2c(c1)OCO2)C1CCN(Cc2cnn(-c3ccccc3)c2-n2cccc2)CC1	51*	33	0.5	0	0.7	6
COC(=O)c1oc2ccc(Br)cc2c1NC(=O)CCN1CCOCC1	55*	45	0.4	-4	0.6	8
CCOC(=O)C1CCN(C(=O)c2c(-c3c(F)cccc3Cl)noc2C)CC1	28	6	0.7	-4	0.9	10
CCN(CCCNC(=O)c1c(C)cc(=O)oc1C)c1ccccc1	83*	98*	0.2	-3	0	25
Cc1ccccc1-n1nc(C)c2cc(C(=O)NCc3cccnc3)sc21	55*	44	0.5	-1	0.6	23
Fc1ccc(Cl)cc1/C=N/n1cnnc1SCc1ccccc1	9	66*	0.9	18	0.3	10
O=C(Nc1ccc(F)cc1)N1CCN2C(=O)c3ccccc3C12c1ccccc1 (stereo unspecified)	50	51*	0.5	16	0.5	9
O=C(c1cccs1)N1CCC(N2CCN(c3ccccc3)CC2)CC1	-1	5	1	0	1	3
CCOC(=O)N1CCC(NC(=O)C2=C(C)C(=O)OC23CCC(C)CC3)CC1 (stereo unspecified)	.	.	.	3	.	12
O=C(Cn1ccsc1=NC(=O)c1ccco1)c1ccccc1	32	28	0.7	18	0.7	2
O=C(NCCc1c[nH]c2ccc(Cl)cc12)c1cccnc1	87*	91*	0.1	5	0.1	7
Cc1[nH]c2ccccc2c1/C=C(\C#N)C(=O)NC(C)c1ccccc1 (stereo unspecified)	-111	15	2.1*	-1	0.9	7
Cc1cc(NC(=O)c2cccc(F)c2)ncc1NC(=O)c1ccco1	63*	96*	0.4	-2	0	2
COC(=O)/C=C(\C)NC(=O)c1ccccc1Cl	11	80*	0.9	6	0.2	7
COc1ccc(Cl)cc1NC(=O)c1cnc2n(c1=O)CCS2	-86	-4	1.9	.	1	.
Clc1ccc(CNc2nnnn2-c2ccccc2)c(Cl)c1	53*	98*	0.5	-8	0	21
c1ccc(-c2cnnc(N3CCCCC3)n2)cc1	43	83*	0.6	9	0.2	11
CCN(CCNC(=O)c1cccc(N2CCCC2=O)c1)c1ccccc1	-10	89*	1.1	-4	0.1	5
Cc1cccc(C)c1NC(=O)C(c1cccs1)N(Cc1ccco1)C(=O)Cn1nnc2ccccc21 (stereo unspecified)	4	2	1	-4	1	18
CN(C)CCN1C(=O)C(O)=C(C(=O)c2cc3ccccc3o2)C1c1ccc(N(C)C)cc1 (stereo unspecified)	-6	2	1.1	-4	1	13
SMILES	CYP2C9 inhib	CYP2C19 inh	CYP2C9 act	PostGolgi yeast	CYP2C19 activ	PostGolgi ctrl
Cc1ccccc1NC(=O)CCC(=O)OCC(=O)c1ccc(-c2ccccc2)cc1	3	-6	1	-6	1.1	-1
CC(=O)NCCCc1c[nH]c2ccc(Cl)cc12	47	80*	0.5	12	0.2	-8
COC(=O)c1ccccc1NC(=S)NC(NC(=O)c1ccccc1[N+](=O)[O-])C(Cl)(Cl)Cl (stereo unspecified)	97*	94*	0	2	0.1	4
Clc1ccc(SCCCCn2ccnc2)cc1	100*	100*	0	15	0	4
CCc1cc2c(=O)c(-c3nc4ccccc4n3C)c(C)oc2c(CN2CCN(C)CC2)c1O	.	.	.	1	.	11
CCOC(=O)c1c(N)sc(C(O)(C(F)(F)F)C(F)(F)F)c1-c1ccc(OC)cc1OC	72*	55*	0.3	3	0.5	21
CCNc1nc(OC)nc(Oc2ccc(=O)n(-c3ccccc3)n2)n1	-2	-5	1	-5	1	14
NCCCCCc1nnc(SCC(=O)c2ccc(Cl)cc2)o1	75*	59*	0.2	-3	0.4	4
Cc1ccc(SC(C)C(=O)Nc2cccc(N(C)S(C)(=O)=O)c2)cc1 (stereo unspecified)	83*	61*	0.2	-6	0.4	0
CC1(C)CC2CC(C)(CN2S(=O)(=O)c2ccc(N)cc2)C1 (stereo unspecified)	9	74*	0.9	6	0.3	28
Cc1nnc(SCC(=O)Nc2cccc(C(F)(F)F)c2)[nH]c1=O	22	-6	0.8	3	1.1	3
CCOC(=O)c1c(C)oc2c1c(C(c1cccnc1)N1CCCCC1)c(O)c1ccccc12 (stereo unspecified)	31	5	0.7	18	0.9	53*
O=C(Nc1nc(=O)n(C(=O)C2CC2)s1)c1ccccc1	80*	-3	0.2	5	1	7
Fc1ccccc1NC(=S)N/N=C/c1ccccc1Br	6	-7	0.9	-5	1.1	14
COCCn1nnnc1CN1CCC(O)(c2cccc(C(F)(F)F)c2)CC1	5	32	0.9	8	0.7	3
O=C(NCc1ccco1)c1ccc(S(=O)(=O)c2cccc(S(=O)(=O)N3CCOCC3)c2)cc1	47	51*	0.5	-5	0.5	23
O=C(NCc1ccc2c(c1)OCO2)C1CCN(c2ncccn2)CC1	41	8	0.6	2	0.9	8
O=C1CCCN1CCC1CCN(C(=O)Nc2ccccc2)CC1	-6	-6	1.1	-1	1.1	5
Cc1c(Cl)cccc1NC(=O)CCN1CCCC(C)C1 (stereo unspecified)	-2	19	1	-3	0.8	1
CS(=O)(=O)N(CC(=O)N1CCOCC1)Cc1ccccc1	2	12	1	2	0.9	5
CC1CCN(C(=O)Nc2ccc3nsnc3c2)CC1	-2	28	1	16	0.7	3
CCOc1ccc(Br)cc1C1C(C(=O)OC)=C(N)Oc2cc(N(C)C)ccc21 (stereo unspecified)	85*	94*	0.1	1	0.1	31*
O=C(C1CCN(S(=O)(=O)c2cccc3nsnc23)CC1)N1CCc2ccccc2C1	-95	27	1.9	-7	0.7	10
Nc1nc(-c2ccccc2)cc(N2CCCCC2)n1	21	51*	0.8	-6	0.5	8

Screens as filed in PubChem.
